Measurements published in the supplement of paper PMC11417369.
In all, about 25,000 sequences were measured (“ln(normalized median fluorescence intensity)”: median about 9.7, highest 2% from about 11 on). The list comes from a sample in which the highest values are over-represented; it also holds similar and randomly drawn sequences.

Tested on: PfAP2-HC AP2 domain (GST-tagged)
Assay: gcPBM binding intensity (ln(normalized median fluorescence intensity)); higher = stronger DNA binding
How it was run: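 Probes on an Agilent 4 × 180k array were primer-extended, double-stranded and 36 bp long, taken from intergenic genomic regions, with negative controls added. GST-tagged P. falciparum DNA-binding domains from E. coli, about 25 μg on average, were applied to the array for 1 h in 1× PBS containing 1% milk, 0.2 mg/ml BSA, 0.5% salmon testes DNA and 0.03% Triton X-100. Binding intensity, obtained after Alexa488 anti-GST antibody detection and a 488 nm scan, is the highest Masliner-normalised natural-log median intensity across replicate spots of either probe orientation.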

Row | Sequence | gcPBM binding intensity (ln)
1 | GTTATAGAAGCATTCACACACACACGGACATACACA [CACACA_site6801] | 10.7
2 | AAGAAAAAAAAAATTACACACTGCGGACATACACAA [CACACA_site4838] | 9.98
3 | GTAAAAAAAGAGCACACACACAAAAACACCCACAAA [CACACA_site1292] | 10.9
4 | CAAGAAAAGAAACACACACACATATATATATATATA [CACACA_site3881] | 11.2
5 | CACAAAGACACAAACACACACACACCCACATACATA [CACACA_site452] | 10.5
6 | ATCAAGCACGAACACACACACACACGCACGCCCACA [CACACA_site6308] | 11.4
7 | ACATATAAATATTGTGTGCACACACATAATATATAT | 11.3
8 | ATATTTGTAATTATTAAACACACACTAATTATATAT [CACACA_site8803] | 9.9
9 | TATACTCATGGACACACACACATACACAGACATACA [CACACA_site5024] | 10.4
10 | AATACATGCTTATTTTAACACACAAATGGTAGTAAT [CACACA_site8154] | 9.83
11 | TTTTTATGTTATCAAATAAATATAAATATAATTCAT [CACACA_negctrl_site1522] | 9.32
12 | TTTCACATATATATGGTGCATATTTTATGTGTAAAT [GTGCAC_site9937] | 9.7
13 | TGAACACACGAGCACACACACACATCTATATTTATA [CACACA_site6607] | 11.1
14 | ATATTAAAAAAATATAAACACACAAAAAAAAAATAT [CACACA_site8283] | 9.91
15 | TTTTTAAAAATATACACACACAGATATTATAGATAT [CACACA_site6511] | 10.1
16 | CAAAAAAACAAACACACACACACACCCATATATATA [CACACA_site3653] | 11.5
17 | TATACAGATATATATACACACATATATATAAATACA [CACACA_site4383] | 9.97
18 | AAAAAAAACACGCGCACACACACACCCACCCACCGA [CACACA_site2206] | 11.5
19 | TACACAAGAAAATTCACACACACACCGATATATATA [CACACA_site6008] | 10.7
20 | TAAAGAGTCATGTGGTGTACCTGCTTCACCACATAT [XGTACX_site1288] | 9.4
21 | ATAATATATATATAAACACACAAAAAAAATTATATA [CACACA_site1534] | 9.86
22 | GAATTTCAACAAAGTAGTACATTTTATAGTAATTGG [XGTACX_site2319] | 9.48

Row | Sequence | gcPBM binding intensity (ln)
23 | TCCCAATTTATTATGTGTACTTATTATATACATATA [XGTACX_site4033] | 9.72
24 | ATAAACAGATCATATACATGCATATATGTAGAATAA [TGCATGCA_site157] | 9.82
25 | TATATATATGGACACACACACATATATATATATTTT [CACACA_site5409] | 10.3
26 | ATACATCAAGGACACACACACACACGCACACGCACA [CACACA_site6310] | 10.7
27 | ATTTTTATTAGTTATTGTACTTATTATTTATTAATT [XGTACX_site2568] | 9.78
28 | AAAAAAAAAAAAAAAACACACATACACCCCCACCCA [CACACA_site9117] | 10.2
29 | AAAAAAATAGTCTTCTTGCACTTTTTAATTTATTTT | 9.6
30 | AAATAAATAAAAAACACACACAAATAAATAAATATA [CACACA_site2249] | 10.7
31 | AAAAATTATGGACACACACACATATATATATATATT [CACACA_site4717] | 10.3
32 | AAATAAGAACATAGAATGCACTTTTTTTTTTTTTCC | 9.51
33 | AAAATACACGCATACACACACACACGCGCACATATA [CACACA_site6448] | 10.6
34 | TACGTAAAAATAATACGTACATATATTTATAGAAAA [XGTACX_site4959] | 9.71
35 | TATATATAGAAACACACACACACATATATATATATA [CACACA_site4116] | 10.3
36 | AAATTATTTCCGTGTACACATAAATATATATTTTAT [CACACA_site5121] | 9.89
37 | TAATAAATAGGACACACACACATATTTATATATCAT [CACACA_site6771] | 11
38 | TTGTAGGAATTTATTTTGACTGATAATTAATACGTT [GTGCAC_negctrl_site46] | 9.47
39 | ATAAATAATATAAATACACACTAAAAAAAATATATA [CACACA_site4456] | 9.88
40 | CATACACAGAAACACACACACATATATACATATATA [CACACA_site1094] | 10.4
41 | CATAAAAATTGAAGCACACACACAAAAGAAATACAA [CACACA_site1112] | 10.7
42 | ATATATATATTCCACACACACACAAAAAAAAAAAAA [CACACA_site3648] | 10.6
43 | TATAGACAAACACATACATGCATACATACATACATA [TGCATGCA_site273] | 9.75
44 | TATGTGCCAAGACACACACACATATTTATATTTATA [CACACA_site6360] | 10.2
